Consider eight compounds from PubChem BioAssay (Tox21).

Unmarked numbers belong to inactive results. Records with an inconclusive call do not appear. Calls of active or inactive are those of the source. Unless noted, calls come from the whole dose curve; as a rule, active = well fitted curve in the direction sought with a large enough effect in the repeat runs; inconclusive = weak or mixed curves; inactive = no such curve, though single readings can be large; an effect the other way counts as inactive or inconclusive.

Assay [1] concerns the target Thyrotropin-releasing hormone receptor (Homo sapiens) (UniProt P34981). The experiment in a line: qHTS assay to identify small molecule agonists of the thyrotropin-releasing hormone receptor (TRHR) signaling pathway (AID 1346891; calls by dose curve; note: series mostly up to about 58 µM). A digest of the protocol:
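TRHR-expressing HEK293 cells were plated 18 h at 37 °C/5% CO2, loaded with calcium dye 2 h at 37 °C, then given compound in DMSO; fluorescence was read kinetically for 3 min at 1 s intervals.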
A general note: qHTS replaces the single test concentration by a dilution series.

Assay [2] can be described thus: Human pregnane X receptor (PXR) small molecule agonists, qHTS cell viability counter screen (AID 1346977). Note: nearly all actives have a fitted effect of over 50% in size. The essentials: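 PXR-Luc HepG2 cells in medium with 5% charcoal-stripped FBS were pre-incubated 5hr, then exposed to compounds for 24hr at 37C. Viability was read in the same wells by CellTiter-Fluor fluorescence, reagent added after 23hr with a 1hr incubation.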

The nature of assay [3]: Caspase-3/7 induction in CHO-K1 cells by small molecules, qHTS cell viability counter screen (AID 1346979). Note: nearly all actives have a fitted effect of over 35% in size. Note: potency is the fitted concentration of half-maximal effect. A digest of the protocol:
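Wild-type CHO-K1 cells were seeded at 1,500 per well, rested 5hr at 37 C, then exposed to compounds in DMSO. After 16hr, CellTiter-Fluor reagent was added and fluorescence read 1hr later as the viability measure.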

The nature of assay [4]: Caspase-3/7 induction in CHO-K1 cells by small molecules, qHTS assay (AID 1346980). Note: nearly all actives have a fitted effect of over 15% in size. A digest of the protocol: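 Luminescent Caspase-Glo 3/7 read (30min, room temperature) quantified apoptosis induction. Cells were wild-type CHO-K1, treated with compound for 17hr at 37 C and 5% CO2.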
The nature of assay [5]: Caspase-3/7 induction in HepG2 cells by small molecules, qHTS cell viability counter screen (AID 1346981). Note: nearly all actives have a fitted effect of over 30% in size. Note: potency is the fitted concentration of half-maximal effect. A digest of the protocol:
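The parent HepG2 line is plated at 2,000 cells per well and rested 5 hr before compound pinning from DMSO stocks. Following a 16-hr treatment at 37 C, a fluorogenic live-cell substrate (CellTiter-Fluor) reports viability after 1 hr.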

Assay [6] has as its target Nuclear receptor subfamily 1 group I member 2 (Homo sapiens) (UniProt O75469). The assay is described as follows: Human pregnane X receptor (PXR) small molecule agonists, qHTS assay (AID 1346982). Note: nearly all actives have a fitted effect of over 35% in size. Note: potency is the fitted concentration of half-maximal effect. The essentials:
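After plating in 5% charcoal-stripped FBS and a 5 hr rest, PXR-Luc HepG2 cells received compounds in DMSO. Following 24 hr at 37 C, ONE-Glo was added and light output read.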

The target in assay [7] is Cytochrome P450 2D6 (Homo sapiens) (UniProt P10635). The assay is described as follows: Cytochrome P450 Family 2 Subfamily D Member 6 (CYP2D6) small molecule antagonists: luciferase reporter qHTS assay (AID 1671196). Note: nearly all actives have a fitted effect of over 50% in size. Note: potency is the fitted concentration of half-maximal effect. The essentials:
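Quantitative HTS of Tox21 chemicals against CYP2D6 using a luminescent proluciferin substrate. After NADPH addition, 1 h room-temperature reaction; luminescence recorded 20 min post detection reagent.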

Assay [8] addresses Cytochrome P450 2C19 (Homo sapiens) (UniProt P33261). The assay is described as follows: Cytochrome P450 Family 2 Subfamily C Member 19 (CYP2C19) small molecule antagonists: luciferase reporter qHTS assay (AID 1671197). Note: nearly all actives have a fitted effect of over 65% in size. Note: potency is the fitted concentration of half-maximal effect. A digest of the protocol:
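Light output is proportional to CYP2C19 activity: proluciferin substrate is converted to luciferin, then detected by a luciferin detection reagent that also stops the 1 h, 37C NADPH-driven reaction. Ketoconazole serves as positive control.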
For orientation: Reporter assays use an easily measured gene product as a stand-in for the process of interest.

For assay [9], the target named is Cytochrome P450 2C9 (Homo sapiens) (UniProt P11712). The experiment in a line: Cytochrome P450 Family 2 Subfamily C Member 9 (CYP2C9) small molecule antagonists: luciferase reporter qHTS assay (AID 1671198). Note: nearly all actives have a fitted effect of over 50% in size. Note: potency is the fitted concentration of half-maximal effect. A digest of the protocol:
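Enzyme-substrate mix preincubated with compound 10 min at room temperature; reaction started with NADPH regeneration solution, 1 h 37C. Luminescent luciferin product read after 20 min detection reagent.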

The target of assay [10] is Cytochrome P450 1A2 (Homo sapiens) (UniProt P05177). The experiment in a line: Cytochrome P450 Family 1 Subfamily A Member 2 (CYP1A2) small molecule antagonists: luciferase reporter qHTS assay (AID 1671199). Note: nearly all actives have a fitted effect of over 50% in size. Note: potency is the fitted concentration of half-maximal effect. The essentials:
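Quantitative high-throughput format using the P450-Glo CYP1A2 system. Reaction initiated by NADPH regeneration solution, 1 h at room temperature, then stopped with detection reagent; luminescence measured 20 min later.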

Assay [11] deals with Voltage-gated inwardly rectifying potassium channel KCNH2 (Homo sapiens) (UniProt Q12809). The assay is described as follows: Human Ether-a-go-go-Related Gene (hERG) channel small molecule antagonists: fluorescence cell-based qHTS assay (AID 1671200). Note: nearly all actives have a fitted effect of over 50% in size. Note: potency is the fitted concentration of half-maximal effect. The essentials:
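U2OS cells expressing the channel were plated at 1000 cells/well, incubated overnight at 37 C, then loaded with FluxOR II thallium-sensitive dye for 1 h at room temperature in the dark, with a further 10 min at room temperature before stimulation.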

The nature of assay [12]: Caspase-3/7 induction in HepG2 cells by small molecules, qHTS assay (AID 1346978). Note: nearly all actives have a fitted effect of over 15% in size. The essentials: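 Caspase-3/7 induction was measured by Caspase-Glo 3/7 luminescence (30 min, room temperature) after a 17 hr compound exposure of wild-type HepG2 cells seeded at 2,000 per well and pre-incubated 5 hr.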
Assay [13] concerns the target Nuclear receptor subfamily 1 group I member 2 (Rattus norvegicus) (UniProt Q9R1A7). The assay is described as follows: Rat pregnane X receptor (rPXR) activation by small molecules, qHTS assay (AID 1346983). Note: nearly all actives have a fitted effect of over 20% in size. Note: potency is the fitted concentration of half-maximal effect. Particulars: rPXR luciferase reporter cells, One-Glo luminescence, 24 h; max activation: hits give high values. The essentials:
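Luminescent readout (One-Glo luciferase, 30 min room temperature) followed 24 hr compound treatment at 37 C of rPXR cells plated 2,000 per well and preincubated 5hr; qHTS format with compounds delivered in DMSO.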

For assay [14], the target named is Nuclear receptor subfamily 1 group I member 2 (Homo sapiens) (UniProt O75469). The experiment in a line: CYP3A4 induction through human pregnane X receptor (PXR) by small molecules, qHTS assay (AID 1346984). Note: nearly all actives have a fitted effect of over 40% in size. Note: potency is the fitted concentration of half-maximal effect. The essentials: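 Human PXR activation is tracked via CYP3A4 promoter-luciferase in DPX-2 (HepG2) cells. Compounds treat cells for 24hr at 37C, and luminescence is read after One-Glo.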
Nuclear receptor subfamily 1 group I member 2 (Homo sapiens), sequence (O75469 whole entry, looked up): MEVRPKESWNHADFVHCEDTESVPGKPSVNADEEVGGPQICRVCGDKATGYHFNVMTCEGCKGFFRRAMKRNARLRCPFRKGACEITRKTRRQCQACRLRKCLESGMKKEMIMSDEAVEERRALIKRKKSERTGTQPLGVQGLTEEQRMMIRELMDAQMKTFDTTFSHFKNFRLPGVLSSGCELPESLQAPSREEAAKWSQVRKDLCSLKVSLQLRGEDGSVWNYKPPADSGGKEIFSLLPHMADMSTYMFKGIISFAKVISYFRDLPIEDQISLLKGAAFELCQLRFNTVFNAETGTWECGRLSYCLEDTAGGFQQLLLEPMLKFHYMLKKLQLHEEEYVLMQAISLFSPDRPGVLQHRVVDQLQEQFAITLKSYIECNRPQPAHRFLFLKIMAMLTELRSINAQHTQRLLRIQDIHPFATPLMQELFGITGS

Assay [15] has the same target. The assay is described as follows: Human pregnane X receptor (PXR) activation by small molecules, qHTS assay (AID 1346985). Note: nearly all actives have a fitted effect of over 40% in size. Note: potency is the fitted concentration of half-maximal effect. A digest of the protocol: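 DPX-2 cells (HepG2 co-transfected with a PXR response element and a CYP3A4-promoter luciferase construct) were seeded at 2,000 per well, rested 5 hr at 37C, then exposed to DMSO-dissolved compounds for 24 hr. Activation was read as luciferase luminescence.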

The target in assay [16] is Cytochrome P450 3A4 (Homo sapiens) (UniProt P08684). The experiment in a line: Cytochrome P450 Family 3 Subfamily A Member 4 (CYP3A4) small molecule antagonists: luciferase reporter qHTS assay (AID 1671201). A digest of the protocol: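 P450-Glo CYP3A4 system with proluciferin substrate; compounds preincubated 10 min RT with enzyme-substrate mix, then NADPH regeneration added for 1 h RT. Detection reagent 20 min, luminescence read as relative luminescence units.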
Cytochrome P450 3A4 (Homo sapiens), sequence (P08684 whole entry, looked up): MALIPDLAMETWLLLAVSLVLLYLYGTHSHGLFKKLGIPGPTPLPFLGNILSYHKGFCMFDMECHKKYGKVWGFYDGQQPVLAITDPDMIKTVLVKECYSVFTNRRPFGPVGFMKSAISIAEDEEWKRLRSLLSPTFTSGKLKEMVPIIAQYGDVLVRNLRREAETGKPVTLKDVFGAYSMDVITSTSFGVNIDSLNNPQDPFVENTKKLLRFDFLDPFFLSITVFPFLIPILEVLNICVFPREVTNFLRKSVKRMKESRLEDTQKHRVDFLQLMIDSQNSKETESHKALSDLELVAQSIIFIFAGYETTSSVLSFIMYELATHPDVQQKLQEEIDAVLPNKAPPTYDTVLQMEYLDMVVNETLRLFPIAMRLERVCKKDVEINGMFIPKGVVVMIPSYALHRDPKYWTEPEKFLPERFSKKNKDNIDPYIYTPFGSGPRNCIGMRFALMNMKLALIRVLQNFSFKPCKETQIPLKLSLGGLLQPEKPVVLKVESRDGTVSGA
% is set by controls: 0 for no effect and ±100 for the full control effect.

Thyrotropin-releasing hormone receptor (Homo sapiens), sequence (P34981 whole entry, looked up): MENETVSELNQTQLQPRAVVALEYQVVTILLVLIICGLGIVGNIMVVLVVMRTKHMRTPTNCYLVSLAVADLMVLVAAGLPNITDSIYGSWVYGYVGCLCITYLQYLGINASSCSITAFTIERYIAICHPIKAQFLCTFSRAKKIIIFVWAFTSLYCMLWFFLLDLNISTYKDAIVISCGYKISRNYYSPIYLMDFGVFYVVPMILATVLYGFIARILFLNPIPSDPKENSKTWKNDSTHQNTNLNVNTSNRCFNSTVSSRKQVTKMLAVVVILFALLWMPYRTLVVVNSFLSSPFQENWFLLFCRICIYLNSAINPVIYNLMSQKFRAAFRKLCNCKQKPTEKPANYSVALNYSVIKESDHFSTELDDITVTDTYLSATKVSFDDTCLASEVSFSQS
Cytochrome P450 2C9 (Homo sapiens), sequence (P11712 whole entry, looked up): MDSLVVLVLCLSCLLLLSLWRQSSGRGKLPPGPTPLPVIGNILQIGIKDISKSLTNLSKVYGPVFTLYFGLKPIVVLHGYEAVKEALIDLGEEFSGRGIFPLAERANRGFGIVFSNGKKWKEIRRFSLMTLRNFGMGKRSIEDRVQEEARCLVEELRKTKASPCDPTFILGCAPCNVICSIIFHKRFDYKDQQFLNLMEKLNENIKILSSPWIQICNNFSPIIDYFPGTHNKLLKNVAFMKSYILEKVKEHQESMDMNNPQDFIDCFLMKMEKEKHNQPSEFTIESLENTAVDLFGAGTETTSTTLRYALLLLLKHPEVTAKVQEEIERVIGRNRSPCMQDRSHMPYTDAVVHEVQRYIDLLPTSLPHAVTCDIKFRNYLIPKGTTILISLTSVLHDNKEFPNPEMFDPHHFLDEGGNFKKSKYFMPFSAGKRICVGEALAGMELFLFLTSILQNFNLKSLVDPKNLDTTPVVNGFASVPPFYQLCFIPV
Cytochrome P450 1A2 (Homo sapiens), sequence (P05177 whole entry, looked up): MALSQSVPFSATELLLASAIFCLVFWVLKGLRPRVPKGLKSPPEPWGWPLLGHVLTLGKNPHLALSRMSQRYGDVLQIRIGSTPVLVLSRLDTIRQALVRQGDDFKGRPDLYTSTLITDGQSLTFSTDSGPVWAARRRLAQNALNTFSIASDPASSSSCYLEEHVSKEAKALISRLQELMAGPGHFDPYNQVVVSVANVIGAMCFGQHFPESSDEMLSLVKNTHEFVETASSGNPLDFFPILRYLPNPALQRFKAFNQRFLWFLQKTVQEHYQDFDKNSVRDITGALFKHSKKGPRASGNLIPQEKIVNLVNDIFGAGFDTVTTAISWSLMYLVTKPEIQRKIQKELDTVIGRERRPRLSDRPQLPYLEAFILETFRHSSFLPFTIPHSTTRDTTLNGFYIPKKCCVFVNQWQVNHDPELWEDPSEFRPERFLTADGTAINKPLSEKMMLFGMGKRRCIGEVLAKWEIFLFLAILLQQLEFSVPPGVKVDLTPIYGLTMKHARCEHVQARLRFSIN
Cytochrome P450 2C19 (Homo sapiens), sequence (P33261 whole entry, looked up): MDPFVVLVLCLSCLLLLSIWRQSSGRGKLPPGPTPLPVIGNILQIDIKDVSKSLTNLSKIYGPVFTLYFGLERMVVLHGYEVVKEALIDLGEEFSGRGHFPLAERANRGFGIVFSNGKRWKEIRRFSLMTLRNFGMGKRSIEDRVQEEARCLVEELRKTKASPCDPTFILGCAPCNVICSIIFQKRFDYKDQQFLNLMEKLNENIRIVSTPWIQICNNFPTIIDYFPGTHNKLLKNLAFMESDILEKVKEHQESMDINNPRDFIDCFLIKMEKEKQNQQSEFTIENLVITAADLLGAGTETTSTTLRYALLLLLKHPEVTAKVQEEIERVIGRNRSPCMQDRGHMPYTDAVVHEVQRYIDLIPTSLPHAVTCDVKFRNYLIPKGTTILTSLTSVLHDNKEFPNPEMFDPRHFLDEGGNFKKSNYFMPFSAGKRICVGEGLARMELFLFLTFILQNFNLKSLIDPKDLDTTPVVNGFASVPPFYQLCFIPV
Cytochrome P450 2D6 (Homo sapiens), sequence (P10635 whole entry, looked up): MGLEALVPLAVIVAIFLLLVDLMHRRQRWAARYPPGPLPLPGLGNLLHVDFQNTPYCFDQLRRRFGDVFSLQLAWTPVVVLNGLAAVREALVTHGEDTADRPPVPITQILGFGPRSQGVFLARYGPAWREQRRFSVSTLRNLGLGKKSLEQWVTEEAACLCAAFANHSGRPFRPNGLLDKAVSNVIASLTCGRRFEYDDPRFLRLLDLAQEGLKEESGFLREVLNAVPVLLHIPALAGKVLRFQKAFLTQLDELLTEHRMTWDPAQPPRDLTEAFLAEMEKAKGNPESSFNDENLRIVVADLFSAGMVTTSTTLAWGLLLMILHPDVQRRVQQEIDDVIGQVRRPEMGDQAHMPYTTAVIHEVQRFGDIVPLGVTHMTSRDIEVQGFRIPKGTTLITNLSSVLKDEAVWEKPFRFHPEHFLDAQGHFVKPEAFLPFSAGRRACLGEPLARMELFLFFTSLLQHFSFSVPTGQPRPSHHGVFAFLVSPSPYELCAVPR
Voltage-gated inwardly rectifying potassium channel KCNH2 (Homo sapiens), sequence (Q12809 whole entry, looked up): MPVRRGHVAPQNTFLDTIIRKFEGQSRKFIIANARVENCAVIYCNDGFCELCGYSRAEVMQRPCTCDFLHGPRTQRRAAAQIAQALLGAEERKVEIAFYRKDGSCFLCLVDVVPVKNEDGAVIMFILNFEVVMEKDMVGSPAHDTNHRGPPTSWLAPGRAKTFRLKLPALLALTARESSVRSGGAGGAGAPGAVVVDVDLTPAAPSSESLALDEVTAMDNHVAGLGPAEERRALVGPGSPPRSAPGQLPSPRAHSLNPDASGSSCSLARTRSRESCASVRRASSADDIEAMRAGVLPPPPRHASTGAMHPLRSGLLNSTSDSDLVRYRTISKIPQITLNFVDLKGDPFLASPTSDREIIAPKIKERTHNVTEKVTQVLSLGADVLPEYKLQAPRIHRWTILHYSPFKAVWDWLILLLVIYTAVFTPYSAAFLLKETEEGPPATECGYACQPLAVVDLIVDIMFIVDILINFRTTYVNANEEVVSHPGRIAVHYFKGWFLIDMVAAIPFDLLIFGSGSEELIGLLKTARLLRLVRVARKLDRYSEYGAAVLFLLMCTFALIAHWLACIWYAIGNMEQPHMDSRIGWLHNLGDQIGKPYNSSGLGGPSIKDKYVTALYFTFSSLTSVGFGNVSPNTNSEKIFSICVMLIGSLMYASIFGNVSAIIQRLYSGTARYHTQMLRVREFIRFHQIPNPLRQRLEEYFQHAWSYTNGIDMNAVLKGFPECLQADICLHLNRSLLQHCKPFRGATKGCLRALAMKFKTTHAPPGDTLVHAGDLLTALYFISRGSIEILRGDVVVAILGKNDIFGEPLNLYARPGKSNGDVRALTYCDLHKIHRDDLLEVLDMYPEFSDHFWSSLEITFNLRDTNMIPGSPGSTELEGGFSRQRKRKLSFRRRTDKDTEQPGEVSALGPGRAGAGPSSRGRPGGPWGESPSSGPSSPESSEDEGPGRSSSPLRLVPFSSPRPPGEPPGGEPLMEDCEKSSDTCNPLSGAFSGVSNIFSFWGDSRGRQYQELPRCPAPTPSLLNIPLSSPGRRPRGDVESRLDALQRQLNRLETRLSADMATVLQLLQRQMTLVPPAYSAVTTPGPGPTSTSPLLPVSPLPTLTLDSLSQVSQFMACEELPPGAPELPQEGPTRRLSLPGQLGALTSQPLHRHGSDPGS
Nuclear receptor subfamily 1 group I member 2 (Rattus norvegicus), sequence (Q9R1A7 whole entry, looked up): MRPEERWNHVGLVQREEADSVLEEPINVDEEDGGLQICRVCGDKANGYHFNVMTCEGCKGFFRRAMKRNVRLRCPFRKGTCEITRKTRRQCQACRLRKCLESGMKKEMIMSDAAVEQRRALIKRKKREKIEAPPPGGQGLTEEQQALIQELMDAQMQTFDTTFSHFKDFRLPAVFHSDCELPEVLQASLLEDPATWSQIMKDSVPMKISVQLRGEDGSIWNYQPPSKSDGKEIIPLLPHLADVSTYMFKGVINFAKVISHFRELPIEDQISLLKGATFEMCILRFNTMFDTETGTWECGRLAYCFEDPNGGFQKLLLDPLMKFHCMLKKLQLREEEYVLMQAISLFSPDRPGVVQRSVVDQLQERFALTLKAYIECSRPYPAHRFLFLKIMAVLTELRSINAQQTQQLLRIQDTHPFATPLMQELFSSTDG

Take `O=C1OC(=O)c2c(Br)c(Br)c(Br)c(Br)c21`: the outcome in assay [1] and in assay [4] was inactive. The Potency result in assay [2], in assay [3], in [5], in assay [6], in assay [7] and in assay [8] was “inactive” each time. Moreover, the Potency result in assay [9], in [10] and in assay [11] was “inactive” in each case.

On to `CCN(CC)CCOc1ccccc1C(=O)CCc1ccccc1`, for which the call in assay [1] and in [4] was inactive. Also, the Potency result in assay [12], in assay [3], in assay [5], in [8] and in assay [9] was “inactive” throughout. Also, the Potency in [6] was 26.6 µM (active); in assay [14] it was 14.1 µM (active); in [15], 15.8 µM (active); in assay [7], 0.692 µM (active); in [10], 7.76 µM (active); in assay [11], 3.38 µM (active). The max activation in assay [13] is 4.09%.

`COc1cc(NCc2ccc3nc(N)nc(N)c3c2C)cc(OC)c1OC`: the outcome in assay [1] and in assay [4] was inactive. The Potency result in assay [12], in assay [6], in assay [14], in assay [15] and in [11] was “inactive” each time. For the same compound, the Potency is 26.6 µM (active) in assay [3]; 26.6 µM (active) in [5]; 13.8 µM (active) in assay [7]; 9.77 µM (active) in assay [8]; 15.5 µM (active) in assay [9]; 7.76 µM (active) in [10]. For the same compound, in assay [13], the max activation is -10.1%.

With `Cc1cn([C@H]2C[C@H](F)[C@@H](CO)O2)c(=O)[nH]c1=O`, the Potency entry in assay [2], in [12], in assay [3], in assay [5], in assay [6] and in assay [14] was “inactive” each time. Besides, the Potency entry in [15], in [8], in assay [9], in assay [11] and in assay [16] was “inactive” each time. Besides, the outcome in assay [4] was inactive. Moreover, the max activation in assay [13] is -7.91%.

Turning to `COC(=O)C1=C(C)NC(C)=C(C(=O)OC(C)(C)CN(C)CCC(c2ccccc2)c2ccccc2)C1c1cccc([N+](=O)[O-])c1` (stereo unspecified), the result in [1] and in [4] was inactive. Besides, the Potency entry in [12] is “inactive”. Besides, the Potency in assay [3] is 16.8 µM (active); in assay [13], 3.98 µM (active); in assay [7] it was 4.36 µM (active); in [8], 1.38 µM (active); in assay [9], 2.45 µM (active); in [11], 2.39 µM (active).

Consider `CNCc1ccc(NC(=O)c2c[nH]c3c2C(=O)CCC3)cc1`, for which the compound was called inactive in assay [1] and in [4]. For the same compound, the Potency entry in [12], in assay [3], in assay [5], in assay [7] and in assay [11] was “inactive” each time. Moreover, the values for the Potency in [6] and in [10] were 1.09 µM (active) and 31.7 µM (active), respectively.

As for `CCOC(=O)Oc1ccc(CCNC(=O)[C@H](CCSC)NC(C)=O)cc1OC(=O)OCC`, the Potency result in [2], in assay [12], in assay [3], in assay [5], in assay [6] and in assay [7] was “inactive” each time. In addition, the Potency result in assay [8], in assay [10] and in assay [11] was “inactive” each time. In addition, the compound was called inactive in [4]. In addition, the Potency in assay [9] is 17.4 µM (active).

Turning to `Cc1ccc(N(CC2=NCCN2)c2cccc(O)c2)cc1`, the Potency result in assay [2], in [12], in [3], in assay [5], in assay [6] and in [9] was “inactive” each time. For the same compound, the Potency entry in assay [10] was “inactive”. In addition, the call in assay [4] was inactive. Also, the Potency in assay [7] was 0.776 µM (active); in [8], 17.4 µM (active).
